Assay outcomes deposited in PubChem by several laboratories.
The full list was thinned out, with hits kept by preference.
RmlC RmlD mix – RmlC/RmlD inhibition, mixture screen; actives 0.39% (n = 110,000); AID 1532; RmlC/RmlD coupled enzyme inhibition, 384-well mixture HTS; inhibition, % at 5.5 µM; in the data active = inhibition above about 30%, passing the limit was not always enough; inconclusive = no clear call, values can overlap the other calls
HIV RNase H inh-1 – inhibitors of HIV-1 reverse transcriptase RNase H; P04585; RT-RNase H RNA/DNA duplex cleavage, fluorescence; actives 1.9% (n = 65,000); inhibition, % at 10 µM; in the data active = inhibition above about 50%
HIV RNase H inh-2 – confirmation of HIV-1 reverse transcriptase RNase H inhibitors; Recombinant RT RNase H, fluorescent RNA/DNA duplex cleavage; actives 39% (n = 1,000); AID 651; shares compounds with HIV RNase H inh-1; inhibition, % at 10 µM; in the data active = inhibition above about 48%; inconclusive = no clear call, values can overlap the other calls
* marks the source's active call; other numbers are inactive results; u = inconclusive; x = no result given.

SMILES	RmlC RmlD mix	HIV RNase H inh-1	HIV RNase H inh-2
O=S(=O)(c1cccc(-c2cn3cccnc3n2)c1)N1CCCCCC1	-25	47	x
CCCOc1ccc([C@@H]2C3CN(C(=O)OCC)CC=C3C(C#N)=C(N)C2(C#N)C#N)cc1OC (stereo partly specified)	10	70*	19
COc1nnc(-c2ccc(N3CCCCC3)c(NC(C)=O)c2)c2ccccc12	6	x	x
COc1cc(/C=N/NC(N)=S)ccc1OCC(=O)Nc1ccc(C)cc1	6	x	x
CCOC(=O)c1c(NC(=O)c2nn(CC)cc2Br)sc(C)c1C	-11	94*	1
Cn1c(=O)[nH]c(=O)c2c1nc(N1CCCCC1)n2CCCSc1nc2ccccc2s1	10	5	x
N#Cc1ccc(-c2ccccc2)nc1SCC(=O)c1cc2ccccc2oc1=O	28	x	x
CCOC(=O)N(c1ccccc1)P1(=S)OCCO1	10	88*	57*
CCOC(=O)c1c(NC(=O)c2ccc(-n3cnnn3)cc2)sc2c1CCCC2	x	86*	96*
O=c1[nH]ncc2c3ccccc3n(Cc3ccccc3)c12	6	-69	x
O=C(NCCCN1CCOCC1)c1cc2c(=O)[nH]c3ccccc3c2s1	x	-25	x
COC(=O)c1c(NC(=O)c2ccc(Br)o2)sc(C)c1C	-32	74*	1
CC(=O)c1sc(N2C(=O)c3oc4ccccc4c(=O)c3C2c2ccc(C)o2)nc1C (stereo unspecified)	x	71*	u
CCOC(=O)c1c(NC(=O)c2cc(C3CC3)on2)sc2c1CCCC2	x	84*	94*
O=C(NCCO)c1ccc2[nH]c3c(c2c1)CCCC3	-11	6	x
CCCCn1c(=O)[nH]c(=O)c2c1nc(-c1ccc(C#N)cc1)n2C1CCCC1	x	34	x
CCn1c(N)c(C(N)=O)sc1=S	5	70*	-2
COC(=O)C1=C(C(=O)c2ccccc2)C(c2cccs2)n2nnnc2N1 (stereo unspecified)	11	-1	x
CSCC[C@H](Nc1ncnc2sc(C)c(C)c12)C(=O)O	5	x	x
Cc1cc(C)cc(NC(=O)NCc2nnc(SCc3ccccc3)n2C)c1	-14	82*	47
O=c1[nH]c2ccccc2n1CCCSc1cnc2ccccc2n1	18	-33	x
CCn1c(SCC(=O)Nc2ccc3c(c2)c2ccccc2n3CC)nnc1-c1ccco1	x	100*	11
Cc1cc(C)cc(OCC(=O)Nc2nonc2NC(=O)COc2cc(C)cc(C)c2)c1	-3	78*	67*
CC(C)OC(=O)CSc1nnc(-c2ccncc2)n1N	-5	5	x
CCC(CC)NC(=O)c1ccc2nc[nH]c2c1	-2	x	x
SMILES	RmlC RmlD mix	HIV RNase H inh-1	HIV RNase H inh-2
c1ccc(-n2c(-c3ccco3)nnc2N2CCOCC2)cc1	-12	-7	x
CCOC(=O)c1cc2sc(C)cc2n1CC(=O)Nc1ccc2c(c1)OCCO2	5	58*	u
Cc1cc(C)nc(SCc2nnc(SCC#N)n2-c2cccc(Cl)c2)n1	-16	-3	x
Cc1oc(-c2ccc(Cl)cc2)cc1-c1nn2c(-c3ccoc3C)nnc2s1	14	86*	55*
Cc1cc(NC(=O)CSc2nc3sc4c(c3c(=O)n2C)CCCC4)no1	x	6	x
Cc1cc(NCC2CCCO2)n2c(nc3ccccc32)c1C#N (stereo unspecified)	-9	-14	x
CCOC(=O)Cc1cc(=O)[nH]c(Nc2nc3ccccc3o2)n1	-17	12	x
COc1cc(Cl)c(C)cc1NC(=O)COC(=O)/C=C/c1c(C)nn(C2CCS(=O)(=O)C2)c1Cl (stereo unspecified)	6	x	x
O=C(N/N=C/c1ccc(F)c(F)c1)c1cc2c(s1)-c1ccccc1CC2	-111	x	x
O=C(Nc1sc2c(c1C(=O)O)CCC2)c1ccco1	15	x	x
Cc1cnc(C)c(N2CCC(C(=O)NCc3ccco3)CC2)n1	-6	-19	x
CC(=O)c1cc2c(O)c(O)ccc2o1	-4	-19	x
CC(=O)NC12CC3CC(CC(CC(=O)O)(C3)C1)C2	-10	x	x
CCCCCCC(=O)N(O)C1CC(=O)N(Cc2ccccc2)C1=O (stereo unspecified)	-2	66*	32
Cc1cc(NC(=O)CSc2nc(C3CC3)nc3sc4c(c23)CCC(C)C4)no1 (stereo unspecified)	4	70*	97*
CN1CCc2c(sc3c2C(=O)NC(c2cn(Cc4ccccc4)c4ccccc24)N3)C1 (stereo unspecified)	-3	9	x
C=CCOc1ccc(CC2C(=O)N(C)C(=O)N(C)C2=O)cc1	5	56*	88*
O=C(CSc1nc2c(c(=O)[nH]1)CCC2)Nc1cccc(Cl)c1	-9	87*	38
c1ccc(OCc2nn3c(Cn4cnc5ccccc54)nnc3s2)cc1	8	38	x
CC1=C(SCCC#N)S/C(=C2\SC(C)=C(SCCC#N)S2)S1	5	72*	65*
COC(=O)c1ccccc1NC(=O)c1sc(=S)n(C)c1N	9	87*	74*
COC(=O)CSc1cc(SCC(=O)OC)c(C#N)c(SCC(=O)OC)c1	-5	29	x
N#CC1=C2SCN(Cc3ccco3)CN2C(=O)CC1c1ccccc1F (stereo unspecified)	-13	x	x
COCCn1cc(C(=O)NCc2cccs2)c2c3ccccc3n(C)c2c1=O	6	-6	x
Cc1ccc(-n2c(Cc3cccn3C)nnc2SCC(=O)NCc2ccco2)cc1	-10	-4	x
SMILES	RmlC RmlD mix	HIV RNase H inh-1	HIV RNase H inh-2
O=C1C2C3C=CC(CO)(O3)C2C(=O)N1c1ccccc1-c1ccccc1 (stereo unspecified)	-16	61*	-5
Cc1nn(C(=O)c2ccco2)c(C)c1CN1C(=O)c2ccccc2C1=O	8	-19	x
CN(C(=O)c1ccccn1)c1nnc(-c2ccncc2)s1	x	0	x
CN(C)c1cccc(C(=O)Nc2cccc(F)c2)c1	-74	80*	85*
CC1CCC(=C(C#N)c2nc(-c3cc4ccccc4oc3=O)cs2)CC1 (stereo unspecified)	-4	x	x
CC(=O)N(C)c1nc(-c2ccc(Cl)cc2)cs1	-12	-11	x
Cc1cc(NC(=O)CSc2ccc(-c3nc4cc(C)c(C)cc4[nH]3)cn2)no1	-39	70*	72*
COc1ccc(NS(=O)(=O)c2cccc(-c3nnc4n3CCCCC4)c2)cc1	11	-8	x
Nc1c(C(=O)Nc2ccccc2)sc2nc(-c3ccco3)ccc12	8	87*	4
O=C(O)CCCCNCc1ccccc1	-5	x	x
COC(=O)CNc1c(-c2ccccn2)nc2ccc(Br)cn12	-44	-6	x
CN(C)CCOC(=O)C12CC3(C)CC(C)(CC(C)(C3)C1)C2	-11	x	x
COc1ccccc1Oc1c(C)oc2c(CN3CCN(CCO)CC3)c(O)ccc2c1=O	x	-2	x
C[n+]1cc(-c2ccccc2)n2c1CCCCC2	13	x	x
